Measurements from PubChem BioAssay (NCATS).
Inconclusive results are not listed. Unmarked numbers belong to inactive results. The source made the active and inactive calls. The call rests on the fitted dose curve; in most records, active means well fitted inhibition curve with a large enough effect; inconclusive means small, poorly fitted or top-dose-only effect; inactive means flat fitted curve, though single readings scatter.

Molecular target: Luciferin 4-monooxygenase (Photinus pyralis) (UniProt P08659)
Sequence (P08659 whole entry, looked up): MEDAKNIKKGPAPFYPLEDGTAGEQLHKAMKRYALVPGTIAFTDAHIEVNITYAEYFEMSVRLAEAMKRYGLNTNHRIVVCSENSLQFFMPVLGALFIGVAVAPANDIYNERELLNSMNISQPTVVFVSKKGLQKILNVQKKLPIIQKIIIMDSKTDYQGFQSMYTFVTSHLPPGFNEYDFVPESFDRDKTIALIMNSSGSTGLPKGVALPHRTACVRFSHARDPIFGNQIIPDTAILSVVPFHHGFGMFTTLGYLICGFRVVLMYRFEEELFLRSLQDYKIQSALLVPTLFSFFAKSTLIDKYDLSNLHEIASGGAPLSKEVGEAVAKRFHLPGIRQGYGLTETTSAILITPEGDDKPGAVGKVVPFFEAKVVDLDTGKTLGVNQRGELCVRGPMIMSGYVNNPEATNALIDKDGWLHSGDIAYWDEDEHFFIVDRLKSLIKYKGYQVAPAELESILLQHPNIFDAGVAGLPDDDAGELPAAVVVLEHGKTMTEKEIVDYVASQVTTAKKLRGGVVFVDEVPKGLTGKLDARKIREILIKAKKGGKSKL
Test: Biochemical firefly luciferase enzyme assay for NPC (AID 624030);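 further: purified P. pyralis luciferase at 10 nM with luciferin and ATP substrate; 0% = DMSO and -100% = full luciferase inhibition by PTC124 control; nearly all actives have a fitted effect of over 70% in size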
Conditions: purified P. pyralis luciferase, luminescence, 5 min; series mostly up to 58.6 µM; activity change, negative = inhibition: at the top concentration
Method in brief: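 Counter-screen for direct inhibition of the luciferase enzyme by approved-drug library compounds, run at 10 nM enzyme in 50 mM Tris acetate (final). Luminescence was read within 5 min of enzyme-buffer addition and normalized to PTC124 versus DMSO (0%).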

Structure (SMILES) | activity change, negative = inhibition [%] | Potency
CC(=O)OCC(=O)Nc1cc(C#N)cc(NC(=O)COC(C)=O)c1Cl | -0.901 | 
OCCCc1ccccc1 | -1.77 | 
Cn1cc(S(C)=O)c(=O)c2ccc(F)cc21 (stereo not given) | 0.304 | 
Cc1cccc(N(C)C(=S)Oc2ccc3c(c2)CCC3)c1 | -11.6 | 
OCCc1ccccc1 | -1.12 | 
O=C1CC2(CCCC2)CC(=O)N1CCNCC1COc2ccccc2O1 (stereo not given) | 1.19 | 
CC(CCc1ccc2c(c1)OCO2)NN (stereo not given) | -12.2 | 
O=[N+]([O-])c1nccn1CO[C@@H](CO)[C@H](O)CO | 0.623 | 
CCOC(=O)Cn1cccc1-c1nc(-c2ccc(OC)cc2)c(-c2ccc(OC)cc2)s1 | -5.69 | 
CCNC(=O)NCCCOc1cccc(CN2CCCCC2)c1 | -0.531 | 
Cc1ccc2c(Cl)cc(Cl)c(O)c2n1 | -10.1 | 
O=C1NCCN1CCN1CCC(c2cn(-c3ccc(F)cc3)c3ccc(Cl)cc23)CC1 |  | inactive
O=C(O)c1[nH]n(-c2ccc(S(=O)(=O)O)cc2)c(=O)c1N=Nc1ccc(S(=O)(=O)O)cc1 | -9.65 | 
OCc1cccnc1 | -1.71 | 
COc1cc(C(=O)OC(COCCC(C)C)CN2CCOCC2)cc(OC)c1OC (stereo not given) | -1.79 | 
Cc1cccc(C)c1NC(=O)c1cc(S(N)(=O)=O)c(Cl)cc1O | -12.5 | 
CC(COc1ccccc1)NN (stereo not given) | -4.1 | 
CN1C(CSCC(F)(F)F)Nc2cc(Cl)c(S(N)(=O)=O)cc2S1(=O)=O (stereo not given) | -1.96 | 
Cc1nc([N+](=O)[O-])cn1-c1ccc([N+](=O)[O-])cc1 | -0.814 | 
C1N2CN3CN1CN(C2)C3 | 3.4 | 

Structure (SMILES) | activity change, negative = inhibition [%] | Potency
CCCCCC(=O)O[C@]1(C(C)=O)CC[C@H]2[C@@H]3CCC4=CC(=O)CC[C@]4(C)[C@H]3CC[C@@]21C | 0.8 | 
CCN1CCN(c2cc(-c3ccc(F)cc3)c3c(n2)CCCCCC3)CC1 | -0.548 | 
CCOC(=O)NNc1nncc2ccccc12 | -3.21 | 
CC(=O)OCC[N+](C)(C)C | -1.18 | 
Nc1c(NC/C=C\COc2cc(CN3CCCCC3)ccn2)c(=O)c1=O | -0.462 | 
O=C(OCC(COC(=O)c1cccnc1)(COC(=O)c1cccnc1)COC(=O)c1cccnc1)c1cccnc1 | 3.17 | 
CC(=O)Nc1ccc(S(=O)(=O)Nc2cc(C)on2)cc1 | 0.335 | 
O=C1[C@@H]2[C@H]3CC[C@H](C3)[C@@H]2C(=O)N1CCCCN1CCN(c2ncccn2)CC1 | -15.6 | 
CCOC(=O)c1ccc(OCCN2C[C@H](O)[C@@H](O)[C@H](O)[C@H]2CO)cc1 | -5.74 | 
COc1ccccc1OCC1CNC(=O)O1 (stereo not given) | 0.773 | 
C[C@H]1NCc2cc(-c3ccc4c(=O)c(C(=O)O)cn(C5CC5)c4c3OC(F)F)ccc21 | 1.59 | 
CCCCCCCCCCCCCCCCCCNC(=O)OC1CCN(C(=O)OC[C@H](COC(=O)N(Cc2cccc[n+]2CC)C(=O)c2ccccc2OC)OC)CC1 | 14.7 | 
C[C@@H](C1=C(CCN(C)C)Cc2ccccc21)c1ccccn1 | 4.88 | 
C[N+]1(C)CCC(OC(=O)C(O)(c2ccccc2)C2CCCC2)C1 (stereo not given) | 1.26 | 
CN1C(=O)CC(C)(c2ccccc2)C1=O (stereo not given) | -4.49 | 
COC(=O)C1=C(C)NC(COC(N)=O)=C(C(=O)OC(C)C)C1c1cccc(Cl)c1Cl (stereo not given) | -8.43 | 
O=C(CCC1CCN(Cc2ccccc2)CC1)c1ccc2c(c1)NCCCC2 | 1.25 | 
CCC(C(=O)NC(=O)NC(C)=O)c1ccccc1 (stereo not given) | -6.61 | 
CN1CCC(N(Cc2cccs2)c2ccccc2)CC1 | 6.26 | 
CCCN(CCC)C(=O)C(CCC(=O)OCCCN1CCN(CCOC(=O)Cc2c(C)n(C(=O)c3ccc(Cl)cc3)c3ccc(OC)cc23)CC1)NC(=O)c1ccccc1 (stereo not given) | -3.46 | 
